Assay results as given in PubChem BioAssay AID1568 (National Center for Advancing Translational Sciences (NCATS), 2009).
Results filed as inconclusive are left out. Activity calls are given as the source filed them. Calls come from the whole dose curve; as a rule, active = well fitted curve in the direction sought with a large enough effect; inconclusive = small, poorly fitted or top-dose-only effect, or effect the other way, or another doubt; inactive = no such curve, though single readings can be large or run the other way.

test: Cell Viability Secondary Assay to Characterize qHTS Inhibitors of the Interaction of Thyroid Hormone Receptor and Steroid Receptor Coregulator 2; conditions: cell viability counter-screen, qHTS titration; series mostly up to 29.9 µM; activity change, negative = cytotoxicity: at the top concentration
Excerpt: NIH Molecular Libraries Probe Production Network [MLPCN]
NIH Chemical Genomics Center [NCGC]
Assay Provider: R. Kip Guy, St. Jude Children's Research Hospital
Thyroid receptor (TR) regulates many homeostatic processes including basal metabolism, cardiovascular function, body weight, and lipid trafficking. TR modulators are potential therapeutics for obesity and hyperlipidemias but current thyroid analogs have undesirable side effects, particularly cardiac stimulation. This secondary assay characterized selected actives identified in the qHTS for Inhibitors of the Interaction of Thyroid Hormone Receptor and Steroid Receptor Coregulator 2. The human follicular thyroid carcinoma cell line WRO (kindly provided by Dr. M. D. Ringel) stably expresses TRbeta and a luciferase reporter gene fused to TR response element. The effect of compounds on the viability of these cells was assessed by measuring ATP levels. Compounds that reduce cell viability are likely cytotoxic.
NCGC Assay Protocol Summary:
Cells were maintained in RPMI 1640 culture medium supplemented with 10% heat-inactivated FBS, 0.33 mg/ml hygromycin, 0.33 mg/ml geneticin, 50 units/ml penicillin, 50 ug/ml streptomycin. Cells were harvested and resuspended at 330,000 cells/ml in assay medium (50% DMEM 50% F-12 medium without Phenol-Red (Cellgro #16-405-CV), L-glutamine, 10% heat inactivated and charcoal treated FBS, 100 uM non-essential amino acid, 50 units/ml penicillin, 50 ug/ml streptomycin). Cells were dispensed at 10,000 cells/30 ul/well into 384 well plates (Corning 3917) and incubated 12 h at 37 C and 5% CO2. Compounds and T3 (100nM final concentration) were added using a pin tool and plates were incubated 16 h incubation at 37 C and 5% CO2. Following incubation, plates were equilibrated at ambient temperature for 30 min, 20 ul of CellTiter-Glo (Promega) was added and luminescence was detected by an EnVision (PerkinElmer).

| Compound | activity change, negative = cytotoxicity | Potency |
| --- | --- | --- |
| O=C(O)CC1OCC=C2CN3CCC45C6=CC(=O)C(=O)C([N+](=O)[O-])=C6NC4C1C2CC35 (stereo not given) | -16.5% (inactive) |  |
| CCCCCn1c(N)c(C(=O)NCc2cccs2)c2nc3ccccc3nc21 | -10.1% (inactive) |  |
| COP(=S)(OC)Oc1ccc([N+](=O)[O-])cc1 |  | 31.6 µM (active) |
| CN1CC[C@@]2(C)c3cc(O)ccc3N(C)C2O1 (stereo not given in full) |  | 14.1 µM (active) |
| Cc1[nH]n(-c2ccccc2)c(=O)c1C(c1ccc([N+](=O)[O-])cc1)c1c(C)[nH]n(-c2ccccc2)c1=O | -29.6% (inactive) |  |
